Measurements taken from PubChem BioAssay.
The source made the active and inactive calls.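 Rule for the calls, unless noted: active = inhibition at or above 50% at 10 µM; inactive = inhibition below 50%.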

How the values were obtained:
[1] = inhibitors of TNFa-induced NFkB p65 translocation, primary screen, imaging, HUVEC, MLSMR starter and 10KST1 sets (AID 438;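 active = inhibition above 20% together with a positive visual image hit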;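 note: compound added about 3h40 before a 20 min TNFalpha stimulation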;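 for inhibition: signal is the nuclear over cytoplasmic p65 intensity ratio per well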); details: HUVEC TNFa-induced p65 nuclear translocation; cell count: measured here: nuclei count (cytotoxicity indicator), at 2.08 µM; inhibition: at 2 µM, stronger effect = higher value, 0% TNFa-plus-vehicle, 100% no-TNFa wells
[2] = reduction of polyQ htt aggregates in cells – imaging, exon1htt(103Q)mCFP cells, high-content imaging, primary screen (AID 483;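 active = visual image review flags a hit and inhibition of aggregation exceeds 20%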;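 note: compound exposure lasted 3 days before fixation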;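 for nuclei count: percent of the per-plate median nuclei count of sample wells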); details: exon1htt(103Q)mCFP cell line, aggregate imaging, at 2 µM; inhibition of aggregation: stronger effect = higher value; nuclei count: measured here: cell count, toxicity
[3] = endothelial E-selectin expression blockers – imaging, HUVEC, immunofluorescence, MLSMR starter and 10KST1 sets, primary screen (AID 487;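 active = visually confirmed hit in the image check and inhibition above 20%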;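 for inhibition: signal is fraction of cell area covered by stained E-selectin grains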;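 for nuclei count: 100% = median nuclei count of all wells on the same plate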); details: HUVEC TNFalpha-induced E-selectin immunofluorescence imaging, at 2 µM; inhibition: stronger effect = higher value; nuclei count: measured here: cell number, toxicity
[4] = target: Voltage-gated potassium channel subunit beta-2 (Rattus norvegicus) (UniProt P62483); test: inhibitors of rat Kvbeta2 reductase activity – biochemical, NADPH fluorescence, primary screen (AID 622;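 active = fluorescence slope higher than the sample average by over 3 SD, cut at about -0.22 in these data, passing the limit was not always enough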;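 note: slope of raw intensity against log time taken from 70 to 1610 s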); details: recombinant KvBeta, 4-cyanobenzaldehyde reduction, at 10 µM, stronger effect = higher value
[5] = target: Voltage-gated potassium channel subunit beta-2 (Rattus norvegicus) (UniProt P62483); test: enhancers of rat Kvbeta2 NADPH turnover – biochemical, NADPH fluorescence, primary screen (AID 623;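 active = NADPH fluorescence slope more negative than the mean of all samples by about 3 SD, 99.7% confidence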;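 note: fluorescence intensity change per second fitted from 20 to 320 s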); details: Recombinant KvBeta, NADPH fluorescence decrease slope, 10 min; at 10 µM; stronger effect = lower value
[6] = target: Alpha-2C adrenergic receptor (Homo sapiens) (UniProt P18825); test: compounds altering alpha2C-coupled GIRK flux – cell-based, HEK293 alpha2C/GIRK1/2, thallium flux, primary screen (AID 624;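 active = fluorescence slope after compound addition differing from the mean of all screened samples at 99.7% confidence, in either direction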;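 note: slope of fluorescence ratio to pre-addition baseline per second over 15 to 24 s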); details: thallium flux BTC fluorescence, at 10 µM, actives lie on both sides
[7] = blockers of RIG-like receptor reporter activation – cell-based, Sendai virus stimulus, luciferase, 10K MLSCN set, TLR/RLR signaling modifier project, primary screen (AID 602276); details: HEK293 RL24 IRF3 luciferase reporter, at 10 µM, stronger effect = higher value;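 note: firefly luciferase from ISG56 promoter only with Renilla not read in this screen; 0% = Sendai virus plus DMSO and 100% = medium plus DMSO without virus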
[8] = TLR3 IRF3 reporter activation blockers – cell-based, poly I:C stimulus, luciferase, 10K MLSCN set, primary screen (AID 602277;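 active = inhibition of the reporter signal at or above 50%; inactive = inhibition below 50%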); details: HEK293-TLR3 RL24 IRF3 luciferase reporter, at 10 µM, stronger effect = higher value

Sequence of Voltage-gated potassium channel subunit beta-2 (Rattus norvegicus) (P62483 whole entry, looked up): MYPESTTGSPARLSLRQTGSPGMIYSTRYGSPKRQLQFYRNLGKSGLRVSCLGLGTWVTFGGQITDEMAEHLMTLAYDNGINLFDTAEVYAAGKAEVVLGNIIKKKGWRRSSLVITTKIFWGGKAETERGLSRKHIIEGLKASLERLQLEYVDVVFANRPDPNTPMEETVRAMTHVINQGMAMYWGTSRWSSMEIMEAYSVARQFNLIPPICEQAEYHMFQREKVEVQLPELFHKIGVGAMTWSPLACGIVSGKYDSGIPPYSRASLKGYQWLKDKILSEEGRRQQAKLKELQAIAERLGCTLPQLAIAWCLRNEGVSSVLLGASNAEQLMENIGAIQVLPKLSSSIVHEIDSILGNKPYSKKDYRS
Sequence of Alpha-2C adrenergic receptor (Homo sapiens) (P18825 whole entry, looked up): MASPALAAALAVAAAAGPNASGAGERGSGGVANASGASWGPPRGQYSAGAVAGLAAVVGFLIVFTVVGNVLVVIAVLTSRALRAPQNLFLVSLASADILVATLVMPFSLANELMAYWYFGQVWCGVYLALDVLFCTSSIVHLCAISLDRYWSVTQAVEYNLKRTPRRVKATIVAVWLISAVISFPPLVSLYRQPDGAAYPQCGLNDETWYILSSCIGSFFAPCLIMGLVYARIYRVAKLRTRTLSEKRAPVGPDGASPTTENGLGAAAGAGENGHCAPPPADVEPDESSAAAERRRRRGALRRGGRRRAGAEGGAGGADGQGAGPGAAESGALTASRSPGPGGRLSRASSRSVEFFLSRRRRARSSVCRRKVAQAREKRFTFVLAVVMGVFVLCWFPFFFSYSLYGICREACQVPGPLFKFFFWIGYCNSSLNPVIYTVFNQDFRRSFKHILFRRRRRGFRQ

For `CC1=C(C(N)=O)C(c2ccncc2)n2nc(-c3ccccc3Cl)nc2N1` (centres undefined), the cell count [1] was 617, the inhibition [1] was 0% (inactive) and the inhibition of aggregation [2] was 5.7% (inactive). For the same compound, the nuclei count [2] was 92.1%, the inhibition [3] was -1.2% (inactive) and the nuclei count [3] was 109%. The fluorescence slope [4] was -0.528 (inactive), the NADPH fluorescence slope [5] was -2.9e-05 (inactive) and the slope [6] was 0.00735 (inactive). For the same compound, the inhibition [7] was 3.63% (inactive) and the inhibition [8] was 21.9% (inactive).

For `CCOc1cc(-c2nc3ccccn3c2NCC2CCCO2)ccc1O` (centres undefined), the cell count [1] was 406, the inhibition [1] was -0.9% (inactive) and the inhibition of aggregation [2] was -2.6% (inactive). The nuclei count [2] was 94.3%, the inhibition [3] was -97% (inactive) and the nuclei count [3] was 83.1%. The fluorescence slope [4] was -0.091 (active), the NADPH fluorescence slope [5] was -2.7e-05 (inactive) and the slope [6] was 0.00327 (inactive). For the same compound, the inhibition [7] was -9.84% (inactive) and the inhibition [8] was -3.91% (inactive).

With `O=C(CN1CCC(NC(=O)c2ccc(F)cc2)CC1)NCc1ccccc1F` the cell count [1] was 435, the inhibition [1] was 4.6% (inactive) and the inhibition of aggregation [2] was -0.1% (inactive). For the same compound, the nuclei count [2] was 101%, the inhibition [3] was -192% (inactive) and the nuclei count [3] was 110%. For the same compound, the fluorescence slope [4] was -0.438 (inactive), the NADPH fluorescence slope [5] was -6.6e-06 (inactive) and the slope [6] was 0.00564 (inactive). The inhibition [7] was 10.1% (inactive) and the inhibition [8] was 23.8% (inactive).

With `CCOc1ccc2nc(NC(=O)CSc3nc4ccccc4c(=O)n3Cc3ccco3)sc2c1` the cell count [1] was 654, the inhibition [1] was -6.1% (inactive) and the inhibition of aggregation [2] was -5.6% (inactive). The nuclei count [2] was 115%, the inhibition [3] was -65.7% (inactive) and the nuclei count [3] was 132%. The fluorescence slope [4] was -0.413 (inactive), the NADPH fluorescence slope [5] was 9.6e-06 (inactive) and the slope [6] was 0.00934 (active). The inhibition [7] was 15.6% (inactive) and the inhibition [8] was 10% (inactive).

With `Cc1nc(NC(=O)c2csc3ccccc23)sc1C` the cell count [1] was 386, the inhibition [1] was -2.7% (inactive) and the inhibition of aggregation [2] was -3.7% (inactive). For the same compound, the nuclei count [2] was 103%, the inhibition [3] was -38.1% (inactive) and the nuclei count [3] was 117%. The fluorescence slope [4] was -0.504 (inactive), the NADPH fluorescence slope [5] was -5.5e-05 (inactive) and the slope [6] was 0.00508 (inactive). The inhibition [7] was -31.4% (inactive) and the inhibition [8] was -86.4% (inactive).

With `CN1CCCN(CC(O)COCc2cccs2)CC1` (centres undefined) the cell count [1] was 489, the inhibition [1] was -6.7% (inactive) and the inhibition of aggregation [2] was -19.8% (inactive). The nuclei count [2] was 108%, the inhibition [3] was -66% (inactive) and the nuclei count [3] was 153%. The fluorescence slope [4] was -0.489 (inactive), the NADPH fluorescence slope [5] was -3.2e-05 (inactive) and the slope [6] was 0.00614 (inactive). The inhibition [7] was -7.31% (inactive) and the inhibition [8] was 24.2% (inactive).

With `COc1ccc2[nH]c(=O)c(CNC3CCCCC3)cc2c1` the cell count [1] was 673, the inhibition [1] was 6.3% (inactive) and the inhibition of aggregation [2] was 3.5% (inactive). The nuclei count [2] was 112%, the inhibition [3] was -17.6% (inactive) and the nuclei count [3] was 90.1%. For the same compound, the fluorescence slope [4] was -0.452 (inactive), the NADPH fluorescence slope [5] was -3.4e-05 (inactive) and the slope [6] was 0.00407 (inactive). The inhibition [7] was 6.87% (inactive) and the inhibition [8] was 29% (inactive).

With `COC(=O)c1ccc2c(=O)n(CC3CCCO3)c(=S)[nH]c2c1` (centres undefined) the cell count [1] was 548, the inhibition [1] was 16% (inactive) and the inhibition of aggregation [2] was -9.1% (inactive). The nuclei count [2] was 92.8%, the inhibition [3] was -137% (inactive) and the nuclei count [3] was 94.3%. For the same compound, the fluorescence slope [4] was -0.478 (inactive), the NADPH fluorescence slope [5] was -2.8e-05 (inactive) and the slope [6] was 0.00617 (inactive). The inhibition [7] was 14.9% (inactive) and the inhibition [8] was 12.3% (inactive).

With `CCOC(=O)N1CCC(NC(=O)c2ccc(CS(=O)(=O)c3c(Cl)cccc3Cl)o2)CC1` the cell count [1] was 608, the inhibition [1] was -3.7% (inactive) and the inhibition of aggregation [2] was 10.7% (inactive). The nuclei count [2] was 94.3%, the inhibition [3] was -44.1% (inactive) and the nuclei count [3] was 104%. The fluorescence slope [4] was -0.611 (inactive), the NADPH fluorescence slope [5] was 2.7e-05 (inactive) and the slope [6] was 0.00587 (inactive). For the same compound, the inhibition [7] was 16.5% (inactive) and the inhibition [8] was 0.288% (inactive).

For `COc1cc2cc(C(c3nnnn3C3CCCC3)N(C)C3CCCCC3)c(=O)[nH]c2cc1OC` (centres undefined), the cell count [1] was 537, the inhibition [1] was -13.2% (inactive) and the inhibition of aggregation [2] was -34.3% (inactive). The nuclei count [2] was 100%, the inhibition [3] was -15.9% (inactive) and the nuclei count [3] was 108%. For the same compound, the fluorescence slope [4] was -0.465 (inactive), the NADPH fluorescence slope [5] was -2e-05 (inactive) and the slope [6] was 0.007 (inactive). The inhibition [7] was 12.4% (inactive) and the inhibition [8] was 22% (inactive).

For `CCOC(=O)c1sc(N)c(C(=O)OCC)c1COC(=O)C1CC(=O)N(Cc2ccco2)C1` (centres undefined), the cell count [1] was 780, the inhibition [1] was 2.9% (inactive) and the inhibition of aggregation [2] was -82.9% (inactive). For the same compound, the nuclei count [2] was 104%, the inhibition [3] was -33.4% (inactive) and the nuclei count [3] was 116%. The fluorescence slope [4] was -0.526 (inactive), the NADPH fluorescence slope [5] was -4.5e-05 (inactive) and the slope [6] was 0.00648 (inactive). The inhibition [7] was -20.6% (inactive) and the inhibition [8] was -13.3% (inactive).

With `COCCCN(C)C1CCN(C(=O)Nc2ccc(F)cc2)CC1` the cell count [1] was 610, the inhibition [1] was -1.3% (inactive) and the inhibition of aggregation [2] was -8.7% (inactive). The nuclei count [2] was 108%, the inhibition [3] was -49.7% (inactive) and the nuclei count [3] was 102%. For the same compound, the fluorescence slope [4] was -0.582 (inactive), the NADPH fluorescence slope [5] was -1.9e-06 (inactive) and the slope [6] was 0.00654 (inactive). For the same compound, the inhibition [7] was 11% (inactive) and the inhibition [8] was 36.9% (inactive).

With `COc1cccc(C2=Nn3c(nnc3-c3ccccc3O)SC2)c1` the cell count [1] was 436, the inhibition [1] was 3.4% (inactive) and the inhibition of aggregation [2] was 2.3% (inactive). For the same compound, the nuclei count [2] was 99.4%, the inhibition [3] was 25.3% (inactive) and the nuclei count [3] was 86.4%. For the same compound, the fluorescence slope [4] was -0.312 (inactive), the NADPH fluorescence slope [5] was 2.8e-05 (inactive) and the slope [6] was 0.00345 (inactive). For the same compound, the inhibition [7] was 6.36% (inactive) and the inhibition [8] was 19.2% (inactive).

With `CCN(Cc1cc2cc(OC)ccc2[nH]c1=O)C(=O)c1ccncc1` the cell count [1] was 458, the inhibition [1] was -1% (inactive) and the inhibition of aggregation [2] was -12.3% (inactive). For the same compound, the nuclei count [2] was 111%, the inhibition [3] was -34.1% (inactive) and the nuclei count [3] was 198%. The fluorescence slope [4] was -0.498 (inactive), the NADPH fluorescence slope [5] was 4.7e-05 (inactive) and the slope [6] was 0.00638 (inactive). The inhibition [7] was 13.5% (inactive) and the inhibition [8] was 20.1% (inactive).
